RecA splice inh = Mtb RecA intein splicing inhibitors, primary screen, biochemical, fluorescence, HTS; Protein RecA (Mycobacterium tuberculosis (strain ATCC 25618 / H37Rv)), P9WHJ3; cell-free RecA intein splicing; inhibition, % (test concentration not listed); 290,000 compounds, 0.75% hits; AID 2221, 2009; in the data active = inhibition above about 30%;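 also: 0% = vehicle wells and 100% = reference inhibitor control wells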
PrPC TRFRET = inhibitors of human cell surface prion protein PrPC, primary screen, cell-based, TR-FRET; TR-FRET read-out; inhibition, % at 13.8 µM; 370,000 compounds, 0.43% hits; in the data active = inhibition above about 24%; also: 0% = median of the test wells and 100% = reference compound wells
BJeLR lethal = MLPCN primary cell-based screen for lethality selective to Ras in HRASV12 cells; BJeLR (HRASV12) viability, CellTiter-Glo ATP luminescence, 48 h; 300,000 compounds, 0.17% hits; inhibition, % (no concentration beside the values); in the data active = inhibition above about 50%
FBA Mtb inh = Mtb FBA enzyme inhibitors, primary screen, biochemical, fluorescence, strain H37Rv | inhibition, % at 1 µM | AID 588726, 2011 | purified M. tuberculosis FBA, fluorescence read-out | 360,000 compounds, 2.3% hits | Fructose-bisphosphate aldolase (Mycobacterium tuberculosis (strain ATCC 25618 / H37Rv)), …; in the data active = inhibition above about 27%;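 also: 0% = vehicle and 100% = reference inhibitor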
Target sequence (P9WQA3 whole entry, looked up): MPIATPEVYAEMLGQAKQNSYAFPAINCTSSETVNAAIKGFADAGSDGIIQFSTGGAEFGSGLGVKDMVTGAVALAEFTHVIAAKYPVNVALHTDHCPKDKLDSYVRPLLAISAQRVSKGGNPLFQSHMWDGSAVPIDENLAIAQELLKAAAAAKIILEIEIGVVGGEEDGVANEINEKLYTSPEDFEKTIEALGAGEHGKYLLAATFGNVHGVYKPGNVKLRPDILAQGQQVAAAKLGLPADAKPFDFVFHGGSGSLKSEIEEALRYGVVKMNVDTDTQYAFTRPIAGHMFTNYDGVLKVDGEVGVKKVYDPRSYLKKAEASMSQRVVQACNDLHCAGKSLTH
GDH-TPI counter = GDH-TPI coupling enzyme inhibitors, primary screen, artefact control for M. tuberculosis FBA inhibitor project, biochemical, absorbance, full deck | GDH-TPI coupled enzyme counterscreen, NADH absorbance | 360,000 compounds, 1.2% hits | inhibition, % at 4.8 µM; in the data active = inhibition above about 30%;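 also: 0% = DMSO wells and 100% = wells lacking the enzyme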
The depositor's hits bear a star. The list is not random: actives were taken first. Their share in the collection is about 4.2%.

How did Clc1ccc(C2=NN(c3ccccc3)C(c3ccco3)C2)cc1 (centres undefined) do in these assays?
RecA splice inh: -1; PrPC TRFRET: -5; BJeLR lethal: -1; FBA Mtb inh: 161*; GDH-TPI counter: 9

How did Cc1ccc(Cn2cc(COC(=O)NCCc3c[nH]c4ccccc34)nn2)cc1 do in these assays?
PrPC TRFRET: 16

How did COC(=O)[C@@]12CCCCC=C1N(CCc1ccc(Cl)cc1)C(=O)[C@H]2CC(=O)NCc1cccc2ccccc12 do in these assays?
PrPC TRFRET: -3

Results for O=C1N=C(N2CCCC2)S/C1=C\c1ccccc1 ?
RecA splice inh: 0; PrPC TRFRET: -27; BJeLR lethal: -6; FBA Mtb inh: -4; GDH-TPI counter: 54*

What do the screens show for `COc1cccc(-c2c(C(=O)N/N=C/c3sccc3C)nnn2-c2nonc2N)c1`?
RecA splice inh: 1; PrPC TRFRET: -2; BJeLR lethal: -5; FBA Mtb inh: -1; GDH-TPI counter: 35*

Results for CCCc1cc(NCCOCCO)n2c(nc3ccccc32)c1C#N ?
PrPC TRFRET: 0; FBA Mtb inh: active; GDH-TPI counter: 15

How did COc1ccc2cc3cc(C(=O)NCc4cccnc4)oc3nc2c1 do in these assays?
RecA splice inh: -1; PrPC TRFRET: -5; BJeLR lethal: -3; FBA Mtb inh: active; GDH-TPI counter: 23

What do the screens show for `COc1ccc(-c2oc3ccc(-c4ccc5c(c4)OCO5)cc3c2C#CC2(O)CCCCC2)cc1`?
RecA splice inh: -1; PrPC TRFRET: 4; BJeLR lethal: 3; FBA Mtb inh: 45*; GDH-TPI counter: 54*

What do the screens show for `C/C(=N\NC(=O)c1ccc2c(c1)OCO2)c1ccc(NS(C)(=O)=O)cc1`?
RecA splice inh: 0; PrPC TRFRET: 12; BJeLR lethal: 9; FBA Mtb inh: -4; GDH-TPI counter: 36*

Results for COC(=O)[C@]12C[C@H](CC(=O)N3CCOCC3)C(=O)N(CCc3ccc(OC)c(OC)c3)C1=C[C@H](COCc1ccccc1)O[C@@H]2C ?
PrPC TRFRET: -3

How did CC(=O)c1cc(-c2cccc(CO)c2)c(=O)n2c1CCC2 do in these assays?
PrPC TRFRET: 3

What do the screens show for `CC1=Nc2cc(C(=O)NCc3ccco3)ccc2Sc2ccc(C)cc21`?
RecA splice inh: -1; PrPC TRFRET: 10; BJeLR lethal: 54*; FBA Mtb inh: 0; GDH-TPI counter: 20

What do the screens show for `NC(=O)c1cccc(-c2cccc3nccn23)c1`?
PrPC TRFRET: -5; FBA Mtb inh: 2; GDH-TPI counter: 2

Results for COc1cc(/C=C(\C#N)C(=O)NC2CCCCC2C)ccc1OS(=O)(=O)c1ccc(C)cc1 (centres undefined) ?
RecA splice inh: 56*; PrPC TRFRET: -2; BJeLR lethal: 84*; FBA Mtb inh: 0; GDH-TPI counter: 10

How did CCn1c(SCC(=O)c2ccc(NS(=O)(=O)c3ccccc3)cc2)nnc1-c1cccs1 do in these assays?
RecA splice inh: 9; PrPC TRFRET: -3; BJeLR lethal: -6; FBA Mtb inh: 8; GDH-TPI counter: 34*

How did COc1ccc(-c2cc(C(=O)c3c(N)n(C)c(=O)n(C)c3=O)c3ccccc3n2)cc1 do in these assays?
RecA splice inh: 1; PrPC TRFRET: 7; BJeLR lethal: 1; FBA Mtb inh: 6; GDH-TPI counter: 35*

How did COc1cccc(/C=C2\Oc3cc(OCC(=O)N4CCCC4)ccc3C2=O)c1OC do in these assays?
RecA splice inh: 0; PrPC TRFRET: -6; BJeLR lethal: -2; FBA Mtb inh: 5; GDH-TPI counter: 29

What do the screens show for `Cc1cccc(C(=O)Nc2c(-c3ccc(C(F)(F)F)cc3)nc3ncccn23)c1`?
PrPC TRFRET: 11

Results for Fc1ccc(-c2n[nH]c(=S)n2N=Cc2ccc(OCc3ccccc3)cc2)cc1 ?
PrPC TRFRET: -2

What do the screens show for `c1cc(-c2cccs2)nc(-c2cccs2)c1`?
PrPC TRFRET: 3; BJeLR lethal: -1; FBA Mtb inh: 1; GDH-TPI counter: 5

What do the screens show for `CN(C)/C=C1/N=C(c2ccccc2)OC1=O`?
RecA splice inh: 4; PrPC TRFRET: -4; BJeLR lethal: 3; FBA Mtb inh: 0; GDH-TPI counter: 52*

What do the screens show for `O=C(NC1CCCCN(Cc2cccc(F)c2)C1=O)c1cccc(F)c1` (centres undefined)?
PrPC TRFRET: -7

Results for N=C1C(c2nc3ccccc3s2)=C(O)CN1NC(=O)c1ccccc1[N+](=O)[O-] ?
RecA splice inh: 0; PrPC TRFRET: 2; BJeLR lethal: -1; FBA Mtb inh: 0; GDH-TPI counter: 14

How did COC(=O)c1cc2c(C)nn(-c3ccccc3)c2s1 do in these assays?
RecA splice inh: 2; PrPC TRFRET: 2; BJeLR lethal: 6; FBA Mtb inh: 35*; GDH-TPI counter: -5

What do the screens show for `CCOC(=O)c1cc2c(=O)n3ccccc3nc2n(C(C)C)c1=NC(=O)c1ccco1`?
RecA splice inh: -188; PrPC TRFRET: -17; BJeLR lethal: 1; FBA Mtb inh: active; GDH-TPI counter: 4

What do the screens show for `COc1ccc(/C=N/c2oc(-c3ccccc3)cc2C#N)cc1`?
RecA splice inh: -2; PrPC TRFRET: 3; BJeLR lethal: 3; FBA Mtb inh: 12; GDH-TPI counter: 5

How did O=C(NCCc1ccccc1)Nc1cccc(Cl)c1 do in these assays?
RecA splice inh: -3; PrPC TRFRET: 16; BJeLR lethal: -2; FBA Mtb inh: 1; GDH-TPI counter: -5

What do the screens show for `O=C(Nc1ccccc1)Nc1ncc([N+](=O)[O-])s1`?
PrPC TRFRET: 3; BJeLR lethal: 22; FBA Mtb inh: -50; GDH-TPI counter: -8

What do the screens show for `O=C1CCC(CNc2ccccc2)N1c1ccccc1` (centres undefined)?
PrPC TRFRET: 5

How did O=C(C1CCCN1S(=O)(=O)c1cccs1)N1CCc2ccccc2C1 (centres undefined) do in these assays?
PrPC TRFRET: -4

Results for Cn1c(C(=O)N2CCc3ccccc3C2)cc2c(=O)n3ccccc3nc21 ?
RecA splice inh: -96; PrPC TRFRET: -1; BJeLR lethal: 12; FBA Mtb inh: 73*; GDH-TPI counter: 10

Results for CC(C)(C)OC(=O)COc1cc(OCC(=O)OC(C)(C)C)c2c(=O)cc(-c3ccccc3)oc2c1 ?
RecA splice inh: 7; PrPC TRFRET: 13; FBA Mtb inh: 28*; GDH-TPI counter: 21

Bioassay records (PubChem)
